According to PubChem BioAssay AID1490 (National Center for Advancing Translational Sciences (NCATS), 2009):
Several values for one entry are separate records, joined by “and”; a condition that tells them apart may be missing. Equal entries are not always repeated. About 11,000 (3.5%) of roughly 310,000 compounds were called active. Roughly 4% stayed inconclusive and do not appear here. This is one part of a sample in which actives are shown more often than they occur. Calls follow the shape of the dose curve; as a rule, active = well fitted inhibition curve with a large enough effect; inconclusive = small, poorly fitted or top-dose-only effect, or another doubt; inactive = no such curve, though single readings can be large or run the other way.

molecular target: 4'-phosphopantetheinyl transferase ffp (Bacillus subtilis) (UniProt Q9F4F7); experiment: qHTS Assay for Inhibitors of Bacillus subtilis Sfp phosphopantetheinyl transferase (PPTase); details: Biochemical Sfp PPTase activity;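 also: the enzyme is Sfp with the accession as filed and its product quenches rhodamine fluorescence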;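 as to largest response in the series, negative = inhibition: 0% = enzyme reaction without inhibitor and -100% = no enzyme wells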
Method in brief: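 With Hepes-Na pH 7.6 buffer containing 10 mM MgCl2, Sfp (15 nM) modified BHQ-2-YbbR (12.5 uM) using rhodamine-CoA (5 uM). Two reads 30 minutes apart at 525/598 nm yielded each well's rate.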
Potency is read from the fitted curve at half-maximal effect.

Structure (SMILES) | largest response in the series, negative = inhibition | Potency
CCc1ccccc1NC(=O)CSc1nnc([C@@H](NC(=O)OC(C)(C)C)C(C)CC)o1 (stereo partly drawn) | 6.3% (inactive) | 
CCCCS(=O)(=O)N1C2=NC(C(=O)OC)=C(C(=O)OC)[C@@H]3N(Cc4ccccc4)c4ccccc4[C@]23C[C@H]1C(=O)OC | -16% (inactive) | 
COC(=O)C(NS(=O)(=O)c1ccc(F)cc1)c1ccccc1 (stereo not drawn) | 16.1% (inactive) | 
CN(CCNC(=O)c1cc2c(-c3ccccc3F)nn(C)c2s1)C1CCCCC1 | 5.98% (inactive) | 
Cc1cc(OCc2ccc(C(=O)Nc3ccc(C(=O)O)cc3)o2)ccc1Cl | 0.726% (inactive) | 
COC(=O)c1ccc(NC(=O)CSc2nncn2-c2cccnc2)cc1 | 16.4% (inactive) | 
CC1Cc2cc(/C(O)=C3\C(=O)C(=O)N(Cc4cccnc4)C3c3ccccc3F)ccc2O1 (stereo not drawn) | 11.3% (inactive) | 
Cc1nonc1C1CCCN1C(=O)c1cc(COc2cccc(C(F)(F)F)c2)on1 (stereo not drawn) | 14.2% (inactive) | 
CC(=O)c1ccc(NC(=O)c2ccc(-n3cncn3)c([N+](=O)[O-])c2)cc1 | -0.369% (inactive) | 
CC(C)C[C@@H](COc1ccccc1)N1CCN(CC(C)C)CCC1=O | 3.76% (inactive) | 
S=c1[nH]nc(-c2ccco2)n1/N=C/c1ccccc1 | -17.1% (inactive) | 
O=S(=O)(NCCc1ccc(Cl)cc1)c1cccs1 | 7.54% (inactive) | 
CC(C)(COC(=O)Nc1ccccc1)COC(=O)Nc1ccccc1 | 5.47% (inactive) | 
COc1ccc(N(Cc2cc3ccc(C)cc3[nH]c2=O)S(=O)(=O)c2ccccc2)cc1 | 6.39% (inactive) | 
CN(C)c1nc(NN)nc(Nc2ccc(F)cc2)n1 | -5.52% (inactive) | 
O=C(NCc1ccccn1)[C@]1(C(F)(F)F)C[C@H](CCc2ccccc2)CCCO1 | -24.4% (inactive) | 
S=c1nccc(-c2cc(Cl)sc2Cl)[nH]1 |  | 79.4 µM (active)
CCOc1cccc(-c2nnc(SCC(=O)NC3CC3)n2C)c1 | 3.79% (inactive) | 
OC(CNCC1CCCO1)Cn1c2ccc(Br)cc2c2cc(Br)ccc21 (stereo not drawn) |  | 22.4 µM (active)
CCOc1cc(/C=N/O)ccc1OCc1ccccc1F | 2.28% (inactive) | 
O=C(C[n+]1cc(Br)cc2ccccc21)c1ccc(F)cc1 | 4.07% (inactive) | 
CC1(C)CCc2nc(SCc3ccccc3)c(C#N)cc2C1 | -5.3% (inactive) | 
Cc1ccc(NC(=S)Nc2ccc(F)cc2)cc1 | 5.93% (inactive) | 
CCCCC[C@H](O)/C=C/[C@@H]1[C@@H](CC(=O)CCC(=O)O)[C@@H](O)C[C@H]1O | -8.37% (inactive) | 

Structure (SMILES) | largest response in the series, negative = inhibition | Potency
COC(=O)C1CCN(C(=O)c2ccc3oc(Cc4ccc(Cl)cc4)nc3c2)CC1 | 16.5% (inactive) | 
COc1ccc(CCNC(=O)Cc2ccc(C)cc2)cc1OC |  | 39.8 µM (active)
COc1ccc2[nH]cc(CCN3C(=O)c4ccc(C(=O)O)cc4C3=O)c2c1 | 20.2% (inactive) | 
CC1(c2ccc3ccccc3c2)NC(=O)NC1=O (stereo not drawn) | 12% (inactive) | 
CCOC(=O)c1c(-n2cnnn2)sc(C)c1C |  | 35.5 µM (active)
COc1ccc(C(=O)O/N=C(\N)c2ccccn2)cc1[N+](=O)[O-] | 9.71% (inactive) | 
C#CCOc1ccccc1/C=C1/C(=O)ON=C1C |  | 50.1 µM (active)
CC(Sc1nnc2c(n1)C1CCC2(C)C1(C)C)C(=O)Nc1ccccc1 (stereo not drawn) | 6.3% (inactive) | 
O=S(=O)(c1ccccc1)c1nc(Cc2ccccc2)oc1N1CCOCC1 |  | 44.7 µM (active)
CCOc1ccc(Nc2nc(Cc3nnc(SCC(=O)NC4CCCC4)n3C)cs2)cc1 |  | 89.1 µM (active)
Cn1cc(C(=O)c2ccc(Cl)cc2Cl)cc1C(=O)NN | 10.1% (inactive) | 
CCOc1cc(-c2cc(-c3ccc(NC(C)=O)cc3)nc(N)c2C#N)ccc1O | 10.7% (inactive) | 
CCN(CC)c1ccc2oc(=O)c(C)nc2c1 |  | 14.1 µM (active)
COC(=O)c1cc(S(=O)(=O)N2CCN(c3cc(C)ccc3C)CC2)c[nH]1 | 24.2% (inactive) | 
CCOC(=O)c1c(N)sc(C(C)=O)c1C | -34.1% (inactive) | 
Cc1cccc([C@@H]2[C@@H]3C(=O)N(Cc4ccccc4)C(=O)[C@@H]3[C@]3(C)C(=O)N(c4ccc(Br)cc4)C(=O)N23)c1 | 0.791% (inactive) | 
CC1(C)CC(CC(=O)O)C(=O)O1 (stereo not drawn) | -8.59% (inactive) | 
CC(=O)N(C1=C(Cl)C(=O)c2ccccc2C1=O)c1ccc(C(=O)O)cc1 |  | 1 µM (active)
Nc1nc2nc(Cl)[nH]c2c(=O)[nH]1 | -9.02% (inactive) | 
CC1(C)CC(=O)c2cnc3nc4ccccc4n3c2C1 |  | 50.1 µM (active)
O=C(CSc1ccc(-c2ccco2)nn1)Nc1cccc(F)c1 |  | 15.8 µM (active)
S=C(Nc1ccc(Br)cc1)NC1CCN(Cc2ccccc2)CC1 | 5.78% (inactive) | 
COc1ccc2[nH]c(C(=O)N3CCN(C)CC3)c(C)c2c1 | 10.8% (inactive) | 
O=C(CN1CCN(S(=O)(=O)/C=C/c2ccccc2)CC1)NC(=O)NCc1ccco1 | -18.1% (inactive) | 

Structure (SMILES) | largest response in the series, negative = inhibition | Potency
CCCOc1ccc(C2c3c(oc4cc(C)c(C)cc4c3=O)C(=O)N2CCCN2CCOCC2)cc1 (stereo not drawn) |  | 50.1 µM (active)
CN(C(=O)CCN1C(=O)/C(=C/c2ccccc2F)SC1=S)C1CCS(=O)(=O)C1 (stereo not drawn) | 1.57% (inactive) | 
c1ccc2c(C[n+]3csc4ccccc43)cccc2c1 |  | 44.7 µM (active)
COc1cccc(OC)c1C(=O)Nc1ccc2c(c1)n(C)c(=O)n2C | 6.56% (inactive) | 
CC(N)(C(=O)O)c1ccc(-c2nn[nH]n2)cc1 (stereo not drawn) |  | 35.5 µM (active)
CC(C)C[C@@H](CC(=O)N[C@@H](CCC(=O)O)CC(=O)O)NC(=O)[C@@H]1CCCC[C@H]1NC(=O)C[C@@H](NC(=O)C[C@H](Cc1c[nH]c2ccccc12)NC(=O)[C@@H]1CCCC[C@H]1N)C(C)C | -18.7% (inactive) | 
N#Cc1c(-c2ccc(Cl)cc2)c2c([nH]c1=S)CCCC2 | -5.85% (inactive) | 
COCCCNCCOCCOc1ccc(Cl)cc1Br | 1.66% (inactive) | 
COc1ccccc1N1CC(C(=O)Nc2nnc(SCC(=O)NCC3CCCO3)s2)CC1=O (stereo not drawn) |  | 50.1 µM (active)
O=S(=O)(c1ccc(Cl)s1)N1CCC2(CC1)OCCO2 | 23.5% (inactive) | 
COc1ccc2[nH]c3c(C)c4cc[n+](C)cc4c(C)c3c2c1 | -11.7% (inactive) | 
COC(=O)c1c(NC(=O)c2ccc(S(=O)(=O)N3CCOCC3)cc2)sc2c1CCN(C(C)C)C2 | 6.28% (inactive) | 
Cc1ccc(OCCCn2c(=O)oc3ccccc32)cc1 | -10.3% (inactive) | 
CN1CCN(CCCCOc2ccccc2-c2ccccc2)CC1 |  | 56.2 µM (active)
Cc1ccccc1CN1C(=O)c2ccccc2Sc2ccc(C(=O)NCCCN3CCOCC3)cc21 | -13.2% (inactive) | 
Cc1c(C=O)c2ccccc2n1CCOc1ccccc1 | -1.13% (inactive) | 
Cn1nnc(NC(=S)NC(=O)c2ccccc2)n1 |  | 35.5 µM (active)
CCOc1ccc(Cn2nnc(C(=O)NCc3ccccc3)c2N)cc1 | 9.87% (inactive) | 
COc1ccc(CCCOC(Cn2ccnc2)c2ccc(OC)cc2)cc1 (stereo not drawn) | 10.3% (inactive) and -14.1% (inactive) | 
CC(C)CCN1NC2(CCC(C)CC2)NC1=S (stereo not drawn) |  | 79.4 µM (active)
CCOCCCNC(=S)Nc1ccc2nc(N3CCN(CC)CC3)cc(C)c2c1 | 10.7% (inactive) | 
O=C1COc2ccc(S(=O)(=O)Nc3ccc(OC(F)(F)F)cc3)cc2N1 | 25.6% (inactive) | 
COc1ccccc1-n1cn[nH]c1=S | -24.2% (inactive) | 
O=C(Nc1ccc(NC(=O)c2ccco2)c(Cl)c1)c1cccc([N+](=O)[O-])c1 | 5.01% (inactive) | 

Structure (SMILES) | largest response in the series, negative = inhibition | Potency
CCCc1cc(C(=O)Nc2ccc(Cl)cn2)cs1 | 2.86% (inactive) | 
CN(C)/C=C1\C=C(c2ccccc2)OC1=O |  | 20 µM (active)
COc1cccc([C@@H]2Oc3ccc(Br)cc3C(=O)[C@H]2OC(=O)NCCc2ccc(OC)c(OC)c2)c1 | -29.3% (inactive) | 
CCOc1ccccc1NC(=S)NC(=O)CCc1ccccc1 | -1.83% (inactive) | 
Cc1ccc(N2CCN(C(=O)c3cccs3)CC2)c(C)c1 | -4.64% (inactive) | 
C/C(=N\Nc1nc2ccccc2[nH]1)c1cccs1 | -4.19% (inactive) | 
Cc1ccccc1-c1nnc(SCC(=O)NCc2ccc3c(c2)OCO3)n1C | 4.47% (inactive) | 
COC(=O)C1=C(N)Oc2cc(C)[nH]c(=O)c2C1c1ccc(Cl)cc1 (stereo not drawn) | 1.3% (inactive) | 
CCc1cccc(C)c1NC(=O)CSc1nnc(-c2ccco2)n1N | -3.08% (inactive) | 
O=C(/C=C/c1cccc(F)c1)NC1CC1 | 29.9% (inactive) | 
CSc1ccc(CCNC(=O)CS(=O)(=O)Cc2nc(-c3ccccc3F)oc2C)cc1 | 17.7% (inactive) | 
CC(=O)Nc1ccc(/C=N/NC(=O)c2cccs2)cc1 | 9.99% (inactive) | 
COc1ccc(CCn2c(=N)c(C(=O)NCc3ccco3)cc3c(=O)n4cccc(C)c4nc32)cc1 | -13.5% (inactive) | 
Cc1ccc(OCC(=O)Nc2nnc(-c3ccco3)s2)cc1 |  | 79.4 µM (active)
Cc1ccc(CNCc2ccc3c(c2)OCO3)c(C)c1 | -14.4% (inactive) | 
Cc1cnc(C(=O)OCc2c(C)cc(C(C)(C)C)cc2C)cn1 | -9.1% (inactive) | 
N#Cc1cc([N+](=O)[O-])ccc1NCC1CCCO1 (stereo not drawn) | 13.1% (inactive) | 
COCCCNC(=S)NC(=O)c1ccccc1 | 8.58% (inactive) | 
O=C1NC(=O)C(c2ccc(Cl)cc2)N1 (stereo not drawn) | -0.697% (inactive) | 
COc1ccccc1N1CCN(C(=O)c2cc(=O)c3cc(C)ccc3o2)CC1 | -2.28% (inactive) | 
O=c1cc(-c2ccc(O)cc2)oc2c([C@@H]3O[C@H](CO)[C@@H](O)[C@H](O)[C@H]3O)c(O)cc(O)c12 | -2.52% (inactive) | 
